Among the test systems are S6K1; SBK1; SGK2.
Conditions in all cases: concentration: 1 μM, replicates: in singlicate; n = 1
In assay [1] the test system is T1, RSK1(Kin.Dom.2-C-terminal).
T1 construct: gene RPS6KA1

Assay [2] deals with T2, RSK2(Kin.Dom.1-N-terminal).
T2 construct: gene RPS6KA3

For assay [3], the system named is T3, RSK2(Kin.Dom.2-C-terminal).
T3 construct: gene RPS6KA3

In assay [4] the test system is T4, RSK3(Kin.Dom.1-N-terminal).
T4 construct: gene RPS6KA2

The test system of assay [5] is T5, RSK3(Kin.Dom.2-C-terminal).
T5 construct: gene RPS6KA2

Assay [6] has as its system T6, RSK4(Kin.Dom.1-N-terminal).
T6 construct: gene RPS6KA6

Assay [7] concerns T7, RSK4(Kin.Dom.2-C-terminal).
T7 construct: gene RPS6KA6
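Further: KINOMEscan kinase panel screen.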

Take `Cc1ccc(NC(=O)Nc2ccccc2)cc1-c1ccc(C(=O)Nc2ccncc2)cc1` [GSK1398471]: the “%Inh” value in [1] was found to be 10%; in assay [2], 0%; in assay [3], 1%; in assay [4] it was 3%; in assay [5], 7%; in [6], 0%. Also, the “%Inh” value in assay [7] was 6%; in the assay with S6K1 it was 0%; in the assay with SBK1 it was 5%; in the assay with SGK2, 0%.

`CNc1nc(-c2ccc3c(N)n[nH]c3c2)cc(N2C[C@@H](C(=O)NC3CCCCC3)OC[C@H]2C)n1` [GSK2375584]: the “%Inh” value in [1] was 19%; in assay [2] it was 0%; in assay [3], 14%; in [4], 9%; in [5], 6%; in assay [6], 0%. Moreover, the “%Inh” value in assay [7] is 20%; with S6K1, 10%; with SBK1 it was 0%; in the assay on SGK2, 0%.

Regarding `CS(=O)(=O)CCNCc1nc(-c2ccc3ncnc(Nc4ccc5c(cnn5Cc5ccccc5)c4)c3c2)cs1.Cl.Cl` [GW569716], the “%Inh” value amounted to 0% in assay [1]; 0% in assay [2]; 0% in assay [3]; 0% in assay [4]; 4% in assay [5]; 0% in assay [6]. Moreover, the “%Inh” value was 5% in [7], 5% in the assay with S6K1, 0% in the assay on SBK1 and 7% in the assay on SGK2.

Turning to `O=C(Nc1n[nH]c2cc(-c3ccsc3)ccc12)C1CC1` [SB-732932], the “%Inh” value in assay [1] is recorded as 19%; in assay [2] it was 27%; in [3], 0%; in assay [4] it was 71%; in assay [5], 16%; in assay [6] it was 29%. Also, the “%Inh” value in [7] was determined as 24%; in the assay on S6K1, 13%; in the assay on SBK1, 44%; in the assay with SGK2, 4%.

Regarding `Cc1c(Cn2c3ccccc3n3c(=O)cc(N4CCOCC4)nc23)cccc1C(F)(F)F` [GSK2306394], the “%Inh” value in [1] came out at 0%; in [2] it was 4%; in [3] it was 30%; in [4] it was 5%; in assay [5], 1%; in assay [6] it was 0%. The “%Inh” value in assay [7] is 11%; in the assay with S6K1, 0%; with SBK1 it was 9%; in the assay on SGK2, 0%.

As to `CNC(=O)c1ccc(C)c(-n2c(C)cc(OCc3ccc(F)cc3F)c(Br)c2=O)c1`, the “%Inh” value in assay [1] came out at 0%; in assay [2], 0%; in [3] it was 0%; in assay [4], 10%; in assay [5], 0%; in assay [6], 0%. Moreover, the “%Inh” value (in assay [7]; in the assay on S6K1; in the assay with SBK1; with SGK2) was 0% each time.

For `Cc1c(Cn2c(C)c(C)n3c(=O)cc(N4CCOCC4)nc23)cccc1C(F)(F)F` [GSK2328680], the “%Inh” value turned out to be 0% in assay [1]; 0% in assay [2]; 2% in [3]; 7% in [4]; 0% in [5]; 0% in assay [6]. For the same molecule, the “%Inh” value in assay [7] came out at 5%; in the assay with S6K1, 0%; in the assay with SBK1, 22%; in the assay on SGK2 it was 0%.

For `COc1cc2ncnc(Nc3cccc(Br)c3)c2cc1OC.Cl` [GI230329], the “%Inh” value in [1] was 11%; in assay [2], 11%; in assay [3], 5%; in assay [4] it was 0%; in assay [5] it was 0%; in [6] it was 0%. Also, the “%Inh” value in assay [7] is reported as 15%; in the assay with S6K1 it was 0%; in the assay with SBK1, 16%; in the assay on SGK2, 2%.

For the molecule `COc1ccc(Nc2nccc(NCCNC(=O)Nc3cc(C)ccc3C)n2)cc1` [GSK1379899], the “%Inh” value in assay [1] was 0%; in [2], 4%; in [3] it was 9%; in [4], 0%; in assay [5] it was 0%; in assay [6] it was 0%. Further, the “%Inh” value (in assay [7]; with S6K1; in the assay with SBK1; in the assay on SGK2) was 0% in each case.

For the molecule `Cc1nccc(-c2c(-c3ccc(F)cc3)ncn2CCCN2CCOCC2)n1.Cl` [SB-282975], the “%Inh” value in [1] came to 5%; in [2], 29%; in [3], 44%; in assay [4], 9%; in assay [5], 0%; in assay [6], 22%. The “%Inh” value in assay [7] is reported as 6%; in the assay on S6K1 it was 9%; with SBK1, 29%; in the assay with SGK2, 27%.

As for `CC(=O)c1c(C)c2cnc(Nc3ccc(N4CCNCC4)cn3)nc2n(C2CCCC2)c1=O`, the “%Inh” value in assay [1], in assay [2], in assay [3], in assay [4], in assay [5] and in [6] was 0% in each case. Besides, the “%Inh” value is reported as 1% in assay [7], 0% in the assay with S6K1, 0% with SBK1 and 0% in the assay with SGK2.

On to `Fc1ccc(-c2nc[nH]c2-c2ccncc2)cc1` [SB-217360], for which the “%Inh” value was determined as 47% in [1]; 34% in assay [2]; 4% in assay [3]; 0% in assay [4]; 6% in [5]; 16% in assay [6]. Moreover, the “%Inh” value was 87% in [7], 8% with S6K1, 0% in the assay on SBK1 and 0% in the assay on SGK2.

For the molecule `CCCCc1nn2ncccc2c1-c1ccnc(NC2CC2)n1` [GW684374], the “%Inh” value in assay [1] is reported as 28%; in assay [2], 26%; in [3] it was 0%; in assay [4], 0%; in [5] it was 0%; in assay [6], 0%. In addition, the “%Inh” value in assay [7] came to 32%; in the assay with S6K1, 0%; with SBK1, 0%; in the assay on SGK2, 0%.

`COC(=O)C(Cc1ccccc1)NC(=O)NC1CCN(c2ccnc(Nc3ccc(F)cc3)n2)C1` (centres unmarked) [GSK1379714]: the “%Inh” value in assay [1] came out at 0%; in assay [2], 0%; in assay [3], 19%; in [4], 5%; in assay [5], 10%; in assay [6], 1%. Besides, the “%Inh” value in assay [7] turned out to be 9%; in the assay on S6K1 it was 2%; with SBK1 it was 13%; in the assay on SGK2, 0%.

Regarding `Nc1ncnc2occ(-c3ccc4c(c3)CCN4C(=O)Cc3cc(F)ccc3F)c12` [GSK2645446], the “%Inh” value in [1] came to 0%; in assay [2], 0%; in assay [3], 7%; in assay [4] it was 0%; in assay [5], 16%; in assay [6] it was 0%. For the same molecule, the “%Inh” value in assay [7] turned out to be 15%; in the assay on S6K1, 0%; in the assay on SBK1 it was 10%; in the assay with SGK2 it was 0%.

`O=c1cc(N2CCOCC2)nc2n(Cc3ccccc3F)ccn12` [GSK2297428]: the “%Inh” value in assay [1] was determined as 0%; in assay [2], 0%; in [3] it was 0%; in assay [4], 3%; in assay [5], 0%; in assay [6], 0%. Also, the “%Inh” value (in assay [7]; in the assay on S6K1; with SBK1; with SGK2) was 0% throughout.

Regarding `CCc1ccc(-c2ccc3c(c2)-c2n[nH]cc2S(=O)(=O)N3C)cc1`, the “%Inh” value in [1] is 30%; in assay [2], 7%; in assay [3], 52%; in assay [4] it was 5%; in assay [5], 17%; in assay [6] it was 1%. Further, the “%Inh” value in assay [7] stood at 20%; with S6K1 it was 0%; with SBK1, 0%; in the assay with SGK2, 0%.

Values taken from article PMC5540273 (PLoS ONE, 2017).
